For 26 molecules, Potency results are on record in PubChem BioAssay (NCATS).

The target in experiment [1] is Calcium and integrin-binding protein 1 (Homo sapiens) (UniProt Q99828). Briefly: Primary qHTS for Identification of Calcium Integrin Binding Protein 1 (CIB1) Competitor (AID 1508620).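 Also: GST tagged CIB1 binding a fluorescein labelled alphaIIb integrin peptide tracer; top concentration of the series differs between compounds.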 The procedure, abridged: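 CIB1-GST (1 uM final) and compound incubated 15 min at room temperature before adding FITC-alphaIIb peptide tracer (100 nM final). Competition for binding read by fluorescence polarization (ex 480, em 540) after another 15 min at room temperature.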
Calcium and integrin-binding protein 1 (Homo sapiens), sequence (Q99828 whole entry, looked up): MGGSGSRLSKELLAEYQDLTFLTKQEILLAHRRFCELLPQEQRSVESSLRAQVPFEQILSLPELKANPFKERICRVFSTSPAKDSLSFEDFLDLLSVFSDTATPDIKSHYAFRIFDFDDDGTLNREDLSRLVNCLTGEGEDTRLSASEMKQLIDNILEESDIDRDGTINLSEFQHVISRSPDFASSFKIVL
Background: Quantitative high-throughput screening tests each substance at several concentrations.

For experiment [2], the target named is Cytochrome P450 2C9 (Homo sapiens) (UniProt P11712). Briefly: Cytochrome P450 family 2 subfamily C member 9 (CYP2C9) small molecule antagonists: luciferase biochemical (cell-free) qHTS assay (AID 1645842; active = well fitted curve in the direction sought with a large enough effect in the repeat runs; an effect the other way counts as inactive or inconclusive; also: nearly all actives have a fitted effect of over 55% in size; also: potency is read from the fitted curve at half-maximal effect). The gist of the method: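 P450-Glo CYP2C9 system: proluciferin substrate with enzyme in mix containing 0.4% BSA, 10 min at room temperature, then NADPH regeneration solution added and incubated 1 h at 37C. Detection reagent stopped reaction; luminescence read after 20 min as RLU.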
Cytochrome P450 2C9 (Homo sapiens), sequence (P11712 whole entry, looked up): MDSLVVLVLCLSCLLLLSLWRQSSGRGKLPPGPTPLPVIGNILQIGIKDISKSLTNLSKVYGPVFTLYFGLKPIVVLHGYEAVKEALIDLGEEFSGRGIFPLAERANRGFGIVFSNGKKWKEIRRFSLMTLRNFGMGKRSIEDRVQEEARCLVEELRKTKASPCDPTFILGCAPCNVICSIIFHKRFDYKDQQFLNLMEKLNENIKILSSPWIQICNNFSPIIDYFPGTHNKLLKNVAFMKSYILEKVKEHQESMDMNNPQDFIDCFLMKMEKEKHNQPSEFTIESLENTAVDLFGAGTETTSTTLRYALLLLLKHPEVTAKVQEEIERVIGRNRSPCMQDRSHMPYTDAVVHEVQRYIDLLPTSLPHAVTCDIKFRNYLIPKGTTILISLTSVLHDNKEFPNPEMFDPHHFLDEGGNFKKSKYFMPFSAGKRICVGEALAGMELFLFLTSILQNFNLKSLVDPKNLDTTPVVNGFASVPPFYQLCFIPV

Experiment [3] in a line: Primary qHTS for inhibitors of nuclear receptor binding SET domain protein 2 (NSD2) in an isogenic RCH-ACV NSD2 p.E1099K mutant (9B) (AID 1645876). Also: nearly all actives have a fitted effect of over 70% in size. Also: potency is read from the fitted curve at half-maximal effect.
Experiment [4] is described as follows: Primary qHTS for small molecule stabilizers of the endoplasmic reticulum resident proteome: Secreted ER Calcium Modulated Protein (SERCaMP) assay (AID 1508630). The gist of the method:
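The SH-SY5Y reporter protocol was run at 3 concentrations up to 38.3 uM (primary) or 11 concentrations (follow-up): 16 h compound, 100 nM thapsigargin for 4 h, then extracellular luciferase luminescence.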

The target of experiment [5] is Cytochrome P450 2D6 (Homo sapiens) (UniProt P10635). Description: Cytochrome P450 family 2 subfamily D member 6 (CYP2D6) small molecule antagonists: luciferase biochemical (cell-free) qHTS assay (AID 1645840; active = well fitted curve in the direction sought with a large enough effect in the repeat runs; an effect the other way counts as inactive or inconclusive; also: potency is read from the fitted curve at half-maximal effect; nearly all actives have a fitted effect of over 55% in size). The gist of the method:
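P450-Glo CYP2D6 system: proluciferin substrate converted by enzyme to luciferin, read by luminescence proportional to activity. Enzyme-substrate mix with compound 10 min at room temperature, then NADPH regeneration 1 h before detection reagent.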

Several values for one entry are separate records, joined by “and”; a condition that tells them apart may be missing. Equal values may be shown once. Records with an inconclusive call do not appear. The source holds several records for some structures; these can differ, active in one and inactive in another. Activity calls are given as the source filed them. Unless noted, calls follow the shape of the dose curve; as a rule, active = well fitted curve in the direction sought with a large enough effect; inconclusive = small, poorly fitted or top-dose-only effect, or another doubt; inactive = no such curve, though single readings can be large; an effect the other way counts as inactive or inconclusive.

Cytochrome P450 2D6 (Homo sapiens), sequence (P10635 whole entry, looked up): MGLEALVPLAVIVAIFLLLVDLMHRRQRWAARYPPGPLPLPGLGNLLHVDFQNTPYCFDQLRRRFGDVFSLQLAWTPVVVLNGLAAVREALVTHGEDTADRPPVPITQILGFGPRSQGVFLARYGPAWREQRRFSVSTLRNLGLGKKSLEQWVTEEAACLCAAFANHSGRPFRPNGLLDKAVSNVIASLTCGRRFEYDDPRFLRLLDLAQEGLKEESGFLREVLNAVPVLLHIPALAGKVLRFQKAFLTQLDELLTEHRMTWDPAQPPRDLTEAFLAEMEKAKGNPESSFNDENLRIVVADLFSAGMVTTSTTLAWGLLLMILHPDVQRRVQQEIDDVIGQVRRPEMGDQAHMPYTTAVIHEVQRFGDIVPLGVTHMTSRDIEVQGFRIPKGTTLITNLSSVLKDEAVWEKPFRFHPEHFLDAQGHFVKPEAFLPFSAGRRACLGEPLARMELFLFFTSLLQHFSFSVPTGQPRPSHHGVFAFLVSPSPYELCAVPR

For `CC1(C)CC(=O)c2c(C(F)(F)F)nn(-c3ccc(C(N)=O)c(NC4CCC(O)CC4)c3)c2C1` (centres undefined), the Potency entry in experiment [1] was “inactive”. The Potency in experiment [2] was 6.01 µM (active); in experiment [3], 57.8 nM (active) and 83.3 nM (active).

Consider `CN(C)CCN(C)C(=O)c1ccc(NC(=O)Nc2ccc(-c3nc(N4CCOCC4)c4ccn(CC(F)(F)F)c4n3)cc2)cc1`, for which the Potency result in experiment [1] and in experiment [4] was “inactive” throughout. For the same molecule, in experiment [3], the Potency is 0.0209 µM (active).

On to `N#CC1(c2cccc(C(=O)Nc3cc(Oc4ccc5nc(NC(=O)C6CC6)sc5n4)ccc3F)c2Cl)CC1`, for which the Potency entry in experiment [1] and in experiment [4] was “inactive” in each case. Besides, the Potency in experiment [3] is 1.83 µM (active) and inactive.

Consider `CCOC(=O)[C@@H](N)CCC(=O)N[C@@H](CSCc1ccccc1)C(=O)N[C@@H](C(=O)OCC)c1ccccc1`, for which the Potency result in experiment [1] and in experiment [4] was “inactive” in each case. Further, in experiment [3], the Potency is 20.9 µM (active).

`COc1cc2c(cc1OC)CC(=O)N(CCCN(C)C[C@H]1Cc3cc(OC)c(OC)cc31)CC2`: the Potency entry in experiment [1], in experiment [4] and in experiment [3] was “inactive” each time.

`OC(c1cc(C(F)(F)F)nc2c(C(F)(F)F)cccc12)C1CCCCN1` (centres undefined): the Potency result in experiment [1] and in experiment [4] was “inactive” in each case. Moreover, the Potency in experiment [3] was 11.8 µM (active).

Take `CN(C)c1ccccc1CN1CCCN(Cc2ccccc2N(C)C)C1c1ccncc1`: the Potency entry in experiment [1] and in experiment [4] was “inactive” each time. Besides, in experiment [3], the Potency was 14.8 µM (active).

As to `CN(C)CC[C@H](CSc1ccccc1)Nc1ccc(S(=O)(=O)NC(=O)c2ccc(N3CCN(Cc4ccccc4-c4ccc(Cl)cc4)CC3)cc2)cc1[N+](=O)[O-]`, the Potency entry in experiment [1] and in experiment [4] was “inactive” each time. Also, in experiment [3], the Potency was 4.17 µM (active).

In the case of `COc1ccc(CCN(C)CCCOc2ccc(S(=O)(=O)c3[nH]c4ccccc4c3C(C)C)cc2)cc1OC`, the Potency result in experiment [1] and in experiment [4] was “inactive” throughout. Also, the Potency in experiment [3] was 13.2 µM (active).

Turning to `CC1CCN(c2cc(N3CCN(C)CC3)ccc2NC(=O)c2cc(C#N)c[nH]2)CC1`, the Potency result in experiment [1] is “inactive”. Moreover, the Potency in experiment [5] was 1.2 µM (active).

Turning to `O=C1CN2Cc3c(ccc(Cl)c3Cl)N=C2N1`, the Potency result in experiment [1], in experiment [4] and in experiment [3] was “inactive” in each case.

Turning to `Cc1ccc(C(=O)N(CCCN)[C@@H](c2nc3cc(Cl)ccc3c(=O)n2Cc2ccccc2)C(C)C)cc1`, the Potency entry in experiment [1] and in experiment [4] was “inactive” each time. Besides, the Potency in experiment [3] is 0.0132 µM (active).

As to `NC1(C(=O)N[C@@H](CCO)c2ccc(Cl)cc2)CCN(c2ncnc3[nH]ccc23)CC1`, the Potency entry in experiment [1] and in experiment [4] was “inactive” each time. Further, the Potency in experiment [3] is 0.817 µM (active).

For the molecule `O=C1NC(=O)C(c2cnc3ccccn23)=C1c1cn2c3c(cccc13)CN(C(=O)N1CCOCC1)CC2`, the Potency result in experiment [1] and in experiment [4] was “inactive” throughout. Further, the Potency in experiment [3] is 0.0148 µM (active).

On to `O=C(O)C1=NC(C(=O)O)CC(C=CN2c3cc(O)c(OC4OC(CO)C(O)C(O)C4O)cc3CC2C(=O)O)=C1` (centres undefined), for which the Potency entry in experiment [4] is “inactive”.

Consider `Cc1nn(Cc2ccccc2Cl)c(C)c1CN(C)CC(O)COc1ccc(Cl)cc1` (centres undefined), for which the Potency entry in experiment [4] and in experiment [2] was “inactive” each time. Moreover, the Potency in experiment [5] was 0.536 µM (active); in experiment [3], 18.6 µM (active).

Take `COc1cc([C@@H]2c3cc4c(cc3[C@@H](O[C@@H]3O[C@@H]5CO[C@@H](C)O[C@@H]5[C@H](O)[C@@H]3O)[C@H]3COC(=O)[C@H]23)OCO4)cc(OC)c1O`: in experiment [1], the Potency entry was “inactive”. Moreover, in experiment [3], the Potency is 0.263 µM (active).

For the molecule `O=C(CC12CC3CC(CC(C3)C1)C2)Nc1cccc2nc(NCCNCCO)ccc12`, the Potency result in experiment [4] and in experiment [2] was “inactive” in each case. Besides, the Potency in experiment [3] is 20.9 µM (active).

For the molecule `CCC(=O)N1CCN(c2ccc(-n3c(=O)ccc4cnc5ccc(-c6cnc7ccccc7c6)cc5c43)cc2C(F)(F)F)CC1`, the Potency entry in experiment [1] was “inactive”. Also, the Potency in experiment [2] was 10.7 µM (active); in experiment [3] it was 13.3 nM (active) and 12.9 nM (active).

As to `O=C(Nc1ncc(SCCN2CCCC2)s1)[C@]1(c2ccc(S(=O)(=O)C3CC3)cc2)C[C@@H]1C1CCCCC1`, in experiment [1], the Potency entry was “inactive”. Moreover, the Potency in experiment [3] was 20.6 µM (active).

Regarding `CO[C@H]1/C=C\O[C@@]2(C)Oc3c(C)c(O)c4c(O)c(c(C=NN5CCN(C6CCCC6)CC5)c(O)c4c3C2=O)NC(=O)C(C)=CC=C[C@H](C)[C@H](O)[C@@H](C)[C@@H](O)[C@@H](C)[C@H](OC(C)=O)[C@H]1C`, in experiment [4], the Potency result is “inactive”.

`CON(C)C(=O)N1N=C(c2cc(F)ccc2F)S[C@]1(CCCN)c1ccccc1`: the Potency result in experiment [4] was “inactive”.

As to `O=C(Nc1cccc(Cl)c1)Nc1ncc(CCNc2ncnc3ccsc23)s1`, the Potency result in experiment [4] was “inactive”. Moreover, the Potency in experiment [3] is 1.86 µM (active).

Take `CCNC(=O)[C@H]1O[C@@H](n2cnc3c(N)nc(NCCc4ccc(CCC(=O)O)cc4)nc32)[C@H](O)[C@H]1O`: in experiment [4], the Potency result was “inactive”.

With `COc1ccc(Cn2ccc3ccc(C(=O)NO)cc32)cc1`, the Potency result in experiment [1] is “inactive”. Further, the Potency in experiment [3] is 9.16 µM (active) and 13.2 µM (active).

`COc1ccc(-c2cc(=O)c3c(O)cc(O[C@@H]4O[C@H](CO[C@@H]5O[C@@H](C)[C@H](O)[C@@H](O)[C@@H]5O)[C@@H](O)[C@H](O)[C@@H]4O)cc3o2)cc1O`: the Potency result in experiment [4] is “inactive”.
